High-throughput results as filed in PubChem.
The list is not random: actives were taken first. Their share in the collection is about 3.5%.
TEAD-YAP block – TEAD-YAP interaction inhibition; HEK-TIYL cells, TEAD-Gal4/YAP UAS-luciferase luminescence; inhibition, % at 9.12 µM; 1.4% of 640,000 active; in the data active = inhibition above about 32%;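 note: 0% = median of test compound wells and 100% = reference inhibitor wells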
FBW7 activator – activators of human E3 ligase FBW7. 0.13% of 650,000 active. AID 1259310. Q969H0. normalized activity (activation), % at 26.1 µM. AlphaScreen FBW7–phospho-cyclin E peptide binding, activator screen; in the data active = normalized activity above about 1.9%;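 note: purified mutant Fbw7 with reduced substrate affinity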
Target sequence (Q969H0 whole entry, looked up): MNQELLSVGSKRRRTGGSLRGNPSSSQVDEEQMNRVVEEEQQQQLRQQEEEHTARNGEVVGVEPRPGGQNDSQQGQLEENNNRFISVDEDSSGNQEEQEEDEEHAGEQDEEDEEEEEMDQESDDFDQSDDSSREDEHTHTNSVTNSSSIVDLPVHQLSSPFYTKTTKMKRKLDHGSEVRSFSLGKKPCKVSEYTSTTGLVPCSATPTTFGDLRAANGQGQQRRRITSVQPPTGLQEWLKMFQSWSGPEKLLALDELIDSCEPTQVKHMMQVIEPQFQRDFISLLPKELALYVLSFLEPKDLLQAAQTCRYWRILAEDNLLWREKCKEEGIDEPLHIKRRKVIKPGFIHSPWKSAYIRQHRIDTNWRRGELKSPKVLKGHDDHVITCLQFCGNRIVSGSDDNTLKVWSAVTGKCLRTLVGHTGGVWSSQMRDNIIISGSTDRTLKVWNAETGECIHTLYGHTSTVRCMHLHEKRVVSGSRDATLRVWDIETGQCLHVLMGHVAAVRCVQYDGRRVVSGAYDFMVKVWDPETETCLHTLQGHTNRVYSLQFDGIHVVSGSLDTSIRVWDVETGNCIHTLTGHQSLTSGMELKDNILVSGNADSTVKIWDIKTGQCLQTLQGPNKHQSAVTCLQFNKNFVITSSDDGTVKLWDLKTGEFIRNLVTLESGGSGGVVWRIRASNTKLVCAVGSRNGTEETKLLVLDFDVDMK
MITF inh – inhibitors of human MITF. inhibition, % at 2.6 µM. AlphaScreen MITF homodimerization, bead proximity signal. 0.91% of 650,000 active. O75030; in the data active = inhibition above about 50%;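 note: 0% = vehicle wells with protein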
GPR151 ag – activators of human GPR151 | Q8TDV0 | PathHunter beta-arrestin GPR151 cells, luminescence | activation, % at 11.2 µM | 1% of 650,000 active; in the data active = activation above about 4.9%;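 note: 0% = median of compound wells and 100% = cells with positive control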
GPR151 confirm – confirmation of human GPR151 activators | shares compounds with GPR151 ag | GPR151 PathHunter beta-arrestin cells, luminescence, 90 min; % of EA-reagent control over plate median | activation, % at 11.2 µM | 6,700 tested, under 10 active | AID 1508609;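 active = mean percent activation across replicates above the confirmation screen cutoff of 4.91%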
GPR119 ag – counter-screen for GPR151 activators: effect on human GPR119 | shares compounds with GPR151 ag | GPR119 PathHunter beta-arrestin cells, luminescence, 90 min; 0 = compound-well median, 100 = enzyme-acceptor control | activation, % at 11.2 µM | 0.3% of 6,700 active | AID 1508611;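 active = mean percent activation in the counterscreen above 29.09%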;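 note: counterscreen on off-target GPR119 to flag nonselective hits from the GPR151 activator screen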
The depositor's hits bear a star; nt = no result shown.

SMILES	TEAD-YAP block	FBW7 activator	MITF inh	GPR151 ag	GPR151 confirm	GPR119 ag
CCOc1ccccc1N(CC(=O)Nc1cccc(OC)c1)S(C)(=O)=O	9.6	0.0	7.1	1.0	nt	nt
c1ccc(Oc2nc(NC3CC3)c3ncn(-c4ccsc4)c3n2)cc1	87.6*	-0.2	-8.6	6.6*	3.9	45.8*
O=C(N/N=C/c1ccc([N+](=O)[O-])cc1)c1ccc(Br)cc1	-5.4	-0.2	3.5	7.8*	0.9	-2.0
COc1ccc(OC)c(-c2c3cc(O)c(=O)cc-3oc3cc(O)c(O)cc23)c1	-0.7	-1.0	106.9*	5.0*	-0.7	9.5
O=C(C1CC1)N1CCN(c2cccc(Cl)c2)CC1	-0.9	0.2	22.4	-0.2	nt	nt
CSc1cccc(CN2CCN(Cc3ccccc3F)C(CCO)C2)c1 (stereo unspecified)	-0.7	-0.1	13.0	12.8*	0.8	-2.6
CCOC(=O)c1ccc(NC(=O)/C(=C/c2cccc(Br)c2)NC(=O)c2ccco2)cc1	13.2	0.1	-4.6	-1.2	nt	nt
NS(=O)(=O)c1ccc(Cn2c(-c3ccc(Br)cc3)csc2=Nc2ccccc2)cc1	-3.9	0.3	5.9	-1.7	nt	nt
CCc1ccc2c(c1)/C(=C/C(=O)c1cccs1)C(=O)N2	0.3	-0.2	-26.0	16.8*	0.9	-3.4
CN1C(=O)C(O)(CC(=O)c2cccnc2)c2ccccc21 (stereo unspecified)	9.3	0.2	18.0	13.6*	-0.6	-13.2
O=C(NCc1cc2ccccc2s1)c1ccc(CN2CCCCC2)[nH]c1=O	-2.4	0.0	-9.1	0.1	nt	nt
CCOC(=O)c1c(-c2ccc(C)o2)csc1NC(=O)c1cccs1	2.5	0.0	10.7	8.2*	-0.7	2.3
NC(=O)C1CCN(CC(=O)Nc2c3c(nc4ccccc24)CCC3)CC1	3.3	-0.1	0.3	-1.0	nt	nt
O=c1[nH]c2ccccc2nc1C(F)(F)C(F)(F)C(F)(F)C(F)F	14.5	0.0	-6.7	5.5*	-0.4	-3.5
O=C(NCc1ccccc1)/C(=C\c1ccc(Cl)cc1)NC(=O)c1ccco1	3.2	0.7	-18.2	-0.6	nt	nt
CCc1ccc(NC(=O)C(CC)Sc2nc3cc(OC)c(OC)cc3c(=O)n2CCc2ccc(Cl)cc2)cc1 (stereo unspecified)	-12.5	-0.1	-4.7	6.5*	-0.4	-11.1
CCOC(=O)c1nnn(CC(=O)Nc2cc(C)ccc2C)c1C(=O)OCC	-5.2	-0.1	3.5	0.6	nt	nt
c1ccc2cc(CN3CCOc4ccc(CN5CCOCC5)cc4C3)ccc2c1	-4.1	-0.3	9.1	2.4	nt	nt
CCN1CCN(c2nc3ccc(OC)cc3cc2C#N)CC1	-13.4	0.1	-18.6	-1.1	nt	nt
CCOc1ccc(/C=C2\SC(=S)N(C(C)C(=O)O)C2=O)cc1 (stereo unspecified)	-8.5	-0.2	-0.9	11.2*	0.7	6.9
COC(=O)c1sc2cc([N+](=O)[O-])cc(Sc3ccccc3)c2c1-n1cccc1	-14.4	0.1	-11.3	5.7*	0.1	-7.8
CCCCCCCCCCCCCCCC(=O)SCCOP(=O)(O)OCC[N+](C)(C)C	nt	nt	-2.1	5.4*	2.1	15.2
COc1cc(OC)cc(C(=O)NNC(=O)NC2CCCCC2)c1	0.7	0.0	10.4	7.3*	-0.3	-4.1
N#C/C(=C\c1ccc(Br)c([N+](=O)[O-])c1)c1nn(-c2ccccc2)c(N)c1C#N	7.3	-0.1	6.7	4.9*	-0.3	5.8
CCOc1cc(C=C2C(=O)NC(=O)NC2=O)ccc1OC	14.2	0.1	12.0	-1.5	nt	nt
SMILES	TEAD-YAP block	FBW7 activator	MITF inh	GPR151 ag	GPR151 confirm	GPR119 ag
CC1Oc2ncc(C(F)(F)F)cc2N(Cc2ccccc2)C1=O (stereo unspecified)	7.6	0.5	7.8	-0.9	nt	nt
O=S(=O)(c1ccc2oc(-c3ccc(Cl)cc3)nc2c1)c1ccc2oc(-c3ccc(Cl)cc3)nc2c1	3.8	0.1	11.3	5.7*	0.6	-1.4
CN(C)c1cccc(C(=O)OCC(=O)c2cc3ccccc3o2)c1	18.3	0.2	7.8	5.2*	-1.1	-4.8
CCOc1ccc(/C=C2/N=C(c3ccc(OC)c(Br)c3)OC2=O)cc1	-0.8	0.0	-3.4	0.6	nt	nt
O=C(Nc1ccc2c(c1)OCCO2)Nc1nnc(N2CCCC2)s1	-18.8	-0.2	1.0	5.7*	0.3	-0.8
COC(=O)c1cc(Nc2ccccc2OC)c2cc(Cl)ccc2n1	28.4	0.2	-1.5	1.5	nt	nt
O=C(NCCO)/C(=C\c1cccc([N+](=O)[O-])c1)NC(=O)c1ccccc1	2.6	-0.1	17.0	11.5*	-1.3	-10.0
O=C(COc1ccc(Cl)cc1)Nc1ccc(-c2cn3cccnc3n2)cc1	-4.8	22.5*	-6.4	8.6*	2.5	11.1
Cc1ccccc1C(=O)NCC1Cc2c(F)ccc(-c3ccncc3)c2O1 (stereo unspecified)	10.7	0.3	12.1	0.4	nt	nt
Cn1nc(-c2ccnc(Nc3ccc(N4CCOCC4)cc3)c2)cc1Nc1ccccc1	-5.3	-0.4	-3.8	5.7*	-0.1	-6.2
O=C(CNC(=S)N(Cc1cccs1)C1CCCC1)N1CCOCC1	-8.7	-0.1	10.0	-0.2	nt	nt
Cc1cc2cc(CN(CCO)S(=O)(=O)c3cccc4nsnc34)c(=O)[nH]c2cc1C	-0.1	0.2	11.2	-4.9	nt	nt
Cc1ccc(O)c(NC(=O)c2cnn3cc(Br)cnc23)c1	2.4	0.8	0.6	7.5*	1.0	4.0
COc1ccc(CN2CCCC(O)C2)cc1OC (stereo unspecified)	11.4	0.5	44.6	0.6	nt	nt
COc1ccc(CN2CCN(Cc3ccccn3)CC2)cc1	-2.5	-0.1	42.7	0.6	nt	nt
O=C(c1cccc(OC2CCN(CC3CC=CCC3)CC2)c1)N1CCOCC1 (stereo unspecified)	4.5	0.0	-1.0	0.2	nt	nt
CC(C)C[C@@H](NC(=O)OCC1c2ccccc2-c2ccccc21)C(=O)O	nt	-0.1	-4.6	7.8*	-0.7	-5.8
CC12CN3CC(C)(CN(C1)C3c1ccccc1Cl)C2 (stereo unspecified)	5.0	-0.1	9.2	5.5*	-0.7	-5.2
Cc1nc(-c2ccc([N+](=O)[O-])cc2)c(C(=O)Nc2ccc(-c3ccccc3)cc2)s1	5.6	-0.1	-12.7	0.4	nt	nt
Cc1ccc2nc(Nc3ccccc3Cl)c3nncn3c2c1	-4.0	0.0	3.5	-0.7	nt	nt
COc1ccc(N2C(=O)C3CCCN3C2c2ccccc2OC)cc1 (stereo unspecified)	-7.3	0.0	-13.4	6.1*	-0.1	-8.0
Cc1cnc(Nc2ncccn2)nc1Nc1ccc(N2CCOCC2)cc1	1.1	-0.3	1.7	0.1	nt	nt
